Source: PubChem BioAssay (NCATS)
A number with no mark means an inactive call. Results filed as inconclusive are left out. Active and inactive are the calls of the source. Unless noted, calls come from the whole dose curve; as a rule, active = well fitted curve in either direction with a large enough effect (not every such curve was filed as active); inconclusive = small, poorly fitted or top-dose-only effect, or another doubt; inactive = flat fitted curve, though single readings scatter.

Experiments:
[1] = target: Lysosomal acid glucosylceramidase (Homo sapiens) (UniProt P04062); assay: Glucocerebrosidase-p2 (AID 348; in the data active = potency below about 10 µM; note: potency is the fitted concentration of half-maximal effect); conditions: purified GBA, blue fluorogenic substrate, 40 min
Procedure, shortened: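 Normal human glucocerebrosidase (0.2 nM) with blue fluorogenic substrate (80 uM final) in citrate/phosphate pH 5.9 with 10mM sodium taurocholate, 0.01% tween-20; 40 min RT, NaOH/glycine stop; fluorescence Ex 365/Em 440; AC50 from a titration from 0.6 nM upwards.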

[2] = AP1 Signaling Pathway (AID 357); conditions: ME-180 AP-1-bla reporter, EGF-induced, beta-lactamase ratio, 5 h; at 7.69 µM (top of the series) unless noted;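 note: ME-180 reporter cells stimulated with EGF at its EC50 level; % is set by controls: 0 for no effect and ±100 for the full control effect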
Procedure, shortened: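 First, ME-180 AP-1-bla cells were cultured overnight at 37 °C in low-serum Opti-MEM. Next, titrated compounds with EC50 EGF were incubated 5 hours. Finally, CCF4 was added for 2.5 hours and the 460/530 nm ratio recorded.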

[3] = NFAT Signaling Pathway (AID 444); conditions: Jurkat NFAT-bla M1, carbachol, beta-lactamase ratio, 5 h; at 7.69 µM (top of the series) unless noted;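 note: carbachol stimulus at about its EC50 of 1 µM final; % is set by controls: 0 for no effect and ±100 for the full control effect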
Procedure, shortened: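 Jurkat cells carrying an NFAT-driven β-lactamase reporter and co-transfected muscarinic M1 receptor were treated with compound plus carbachol (1 uM final, an EC50 level) for 5 h at 37 °C. CCF4 loading followed for 1 h at RT; 460/530 nm ratio gave %activity.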

[4] = Stat Signaling Pathway (AID 446); conditions: ME-180 SIE beta-lactamase reporter, IL-6 stimulated, 5 h; at 7.69 µM (top of the series) unless noted;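 note: ME-180 cervical cancer cells given 40 pM IL-6 alongside compound; SIE-controlled beta-lactamase reporter measured as 460/530 nm FRET emission ratio; % is set by controls: 0 for no effect and ±100 for the full control effect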
Procedure, shortened: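 Emission at 460 and 530 nm (excitation 405 nm) reports SIE-controlled beta-lactamase in ME-180 cells. Cells received compound with 40 pM IL-6 for 5 hrs at 37 C; data scaled between 300 pM IL-6 and 125 nM JAK-inhibitor controls.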

[5] = target: Glucocorticoid receptor (Homo sapiens) (UniProt P04150); assay: GR-GFP Redistribution (AID 450;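 active = compounds whose dose series gives a full or clear partial fitted curve of increased nuclear translocation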; note: potency is the fitted concentration of half-maximal effect); conditions: U2OS GR-GFP nuclear translocation, laser cytometry, 2 h
[6] = target: Glucocorticoid receptor (Homo sapiens) (UniProt P04150); assay: GR-EFC Redistribution (AID 451; calls by dose curve; note: potency is the fitted concentration of half-maximal effect); conditions: CHO-K1 GR-EFC translocation, beta-gal luminescence, 2 h
Procedure, shortened: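 CHO-K1 cells stably expressing nuclear-localized β-gal enzyme acceptor and GR fused C-terminally to the enzyme donor fragment; ligand-driven nuclear translocation restores β-gal by complementation. Compounds titrated up to 46 uM final, 2 h at 37 °C; luminescence read.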

[7] = target: Mitogen-activated protein kinase 10 (Mus musculus) (UniProt Q61831); assay: JNK3 AlphaScreen Assay (AID 530); conditions: JNK3 lysate, c-Jun phosphorylation; series mostly up to 57.1 µM;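 note: kinase came from lysate of stimulated human HepG2 cells; signal reports phosphorylation of biotinylated GST-cJun 1-79 at Ser73 with 10 µM ATP; % is set by controls: 0 for no effect and ±100 for the full control effect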
Procedure, shortened: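 Phosphorylation of biotinylated GST-cJun(1-79) at Ser73 is measured by AlphaScreen proximity luminescence. Enzyme is JNK3 in HepG2 lysates activated with interleukin-1beta and tumor necrosis factor alpha; ATP is 10 uM final.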

[8] = target: Cytochrome P450 3A4 (Homo sapiens) (UniProt P08684); assay: qHTS Assay for Inhibitors and Substrates of Cytochrome P450 3A4 (AID 884; active = well fitted curve in the direction sought with a large enough effect; an effect the other way counts as inactive or inconclusive; note: potency is the fitted concentration of half-maximal effect; nearly all actives have a fitted effect of over 50% in size); conditions: recombinant CYP3A4, Luciferin-PPXE luminescence; series mostly up to 57.1 µM
Procedure, shortened: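 Luminescent readout of luciferin produced by CYP3A4 (20 nM) dealkylation of Luciferin-PPXE, 25 uM (its KM). NADPH-driven reaction ran 60 min at RT after 10 min compound preincubation; data scaled to 57 uM ketoconazole as 100% inhibition.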

[9] = target: Cytochrome P450 3A4 (Homo sapiens) (UniProt P08684); assay: qHTS Assay for Activators of Cytochrome P450 3A4 (AID 885; active = well fitted curve in the direction sought with a large enough effect; an effect the other way counts as inactive or inconclusive; note: nearly all actives have a fitted effect of over 65% in size); conditions: recombinant CYP3A4, Luciferin-PPXE luminescence, 60 min; series mostly up to 57.1 µM
Procedure, shortened: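 Activators are scored by enhanced luminescence from CYP3A4 conversion of luciferin-PPXE (25uM, equal to KM) to luciferin, after 60 min at RT with an NADPH-regenerating system.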

[10] = target: Cytochrome P450 2C19 (Homo sapiens) (UniProt P33261); assay: qHTS Assay for Inhibitors and Substrates of Cytochrome P450 2C19 (AID 899; active = well fitted curve in the direction sought with a large enough effect; an effect the other way counts as inactive or inconclusive; note: potency is the fitted concentration of half-maximal effect; nearly all actives have a fitted effect of over 60% in size); conditions: recombinant CYP2C19, luciferin-H EGE luminescence; series mostly up to 57.1 µM
Procedure, shortened: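 In 50mM KPO4, the reaction held 5nM enzyme and KM-level (10uM) Luciferin-H EGE; it ran 60 min at 37C after NADPH regeneration and a 10 min compound preincubation. Luminescence values were scaled to 57uM ketoconazole as complete inhibition.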

[11] = Primary qHTS for small molecule stabilizers of the endoplasmic reticulum resident proteome: Secreted ER Calcium Modulated Protein (SERCaMP) assay (AID 1508630; active = well fitted curve in the direction sought with a large enough effect; an effect the other way counts as inactive or inconclusive; note: % is set by controls: 0 for no effect and ±100 for the full control effect); conditions: SH-SY5Y GLuc-SERCaMP (Gaussia luciferase released on ER calcium loss) secretion, thapsigargin, luminescence; series mostly up to 38.4 µM
Procedure, shortened: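 The SH-SY5Y reporter protocol was run at 3 concentrations up to 38.3 uM (primary) or 11 concentrations (follow-up): 16 h compound, 100 nM thapsigargin for 4 h, then extracellular luciferase luminescence.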

[12] = target: 3',5'-cyclic-AMP phosphodiesterase 4B (Homo sapiens) (UniProt Q07343); assay: qHTS Assay for Inhibitors of PDE-IV (AID 607; active = well fitted activation curve with a large enough effect in the main read-out, with a control signal flat, not every such curve was filed as active; note: % of control where 0% means no effect); conditions: HEK293 ACTOne CNG channel cells, membrane potential fluorescence; series mostly up to 22.9 µM
Procedure, shortened: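 The readout is membrane depolarisation from a cAMP-sensing CNG channel, detected with a potential dye at ex 535/em 590. Cells were HEK293-derived (endogenous PDE-IV) at 1000 cells/well, titrated up to 22.9 uM final.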

[13] = qHTS Assay for Identification of Small Molecule Agonists for Hypoxia Response Element Signaling Pathway (AID 914; active = well fitted activation curve with a large enough effect in the signal ratio, with a control signal flat, not every such curve was filed as active; the % refers to the signal ratio; note: potency is the fitted concentration of half-maximal effect; for activation: % of control where 0% means no effect); conditions: ME-180 (cervical carcinoma) HRE-bla reporter, beta-lactamase ratio, CoCl2, 17 h; activation: stronger effect = higher value
Procedure, shortened: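 qHTS titration; ME-180 HRE-bla cells; EC50 CoCl2 co-treatment, 17 h at 37 degrees Celsius; CCF4 dye, ex 405nm, em 460nm and 530nm; %Activity from ratio; AC50.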

[14] = Confirmation and Secondary Assay for Modulators of Hemoglobin Beta Chain Splicing at IVS2 654 locus (AID 910; active = well fitted curve in the direction sought with a large enough effect; an effect the other way counts as inactive or inconclusive;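 note: per-well total GFP intensity by laser scanning cytometry after 2-day treatment; % of control where 0% means no effect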); conditions: HeLa EGFP-654 splicing reporter, GFP fluorescence, 48 h; series mostly up to 38.3 µM
Procedure, shortened: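 HeLa cells stably carrying EGFP interrupted by mutant beta-globin IVS2-654 intron (CMV-driven) were treated with compound for 2 days at 37C; corrected splicing was scored as total peak GFP intensity per well (488 nm excitation, 500-520 nm emission).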

[15] = Confirmation and Secondary Assay for Modulators of Hemoglobin Beta Chain Splicing at IVS2 705 locus (AID 930; active = well fitted curve in the direction sought with a large enough effect; an effect the other way counts as inactive or inconclusive;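 note: HeLa cells stably expressing the EGFP-705 splicing reporter; GFP fluorescence per well restored by corrected splicing of the IVS2-705 intron in EGFP; % of control where 0% means no effect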); conditions: HeLa EGFP-705 splicing reporter, GFP fluorescence, 48 h; series mostly up to 38.3 µM
Procedure, shortened: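 Secondary splice-site specificity test uses HeLa expressing CMV-driven EGFP interrupted by IVS2-705; cells were treated 2 days at 37C with 500 nM antisense PNA as positive control.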

Lysosomal acid glucosylceramidase (Homo sapiens), sequence (P04062 whole entry, looked up): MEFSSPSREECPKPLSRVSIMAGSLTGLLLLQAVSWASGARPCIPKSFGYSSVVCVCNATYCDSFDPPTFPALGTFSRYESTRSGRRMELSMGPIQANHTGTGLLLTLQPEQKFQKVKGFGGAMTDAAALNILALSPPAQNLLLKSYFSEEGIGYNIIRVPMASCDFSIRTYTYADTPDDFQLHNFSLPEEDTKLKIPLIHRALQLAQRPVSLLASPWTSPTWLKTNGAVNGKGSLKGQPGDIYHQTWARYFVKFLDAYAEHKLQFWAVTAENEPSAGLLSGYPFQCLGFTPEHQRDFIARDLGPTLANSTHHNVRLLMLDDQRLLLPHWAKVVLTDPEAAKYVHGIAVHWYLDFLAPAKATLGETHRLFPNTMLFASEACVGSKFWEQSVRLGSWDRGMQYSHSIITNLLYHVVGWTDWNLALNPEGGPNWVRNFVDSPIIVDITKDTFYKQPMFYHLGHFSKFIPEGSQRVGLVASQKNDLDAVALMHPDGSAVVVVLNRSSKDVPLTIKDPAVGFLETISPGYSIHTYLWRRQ
Glucocorticoid receptor (Homo sapiens), sequence (P04150 whole entry, looked up, the tested form may be a part): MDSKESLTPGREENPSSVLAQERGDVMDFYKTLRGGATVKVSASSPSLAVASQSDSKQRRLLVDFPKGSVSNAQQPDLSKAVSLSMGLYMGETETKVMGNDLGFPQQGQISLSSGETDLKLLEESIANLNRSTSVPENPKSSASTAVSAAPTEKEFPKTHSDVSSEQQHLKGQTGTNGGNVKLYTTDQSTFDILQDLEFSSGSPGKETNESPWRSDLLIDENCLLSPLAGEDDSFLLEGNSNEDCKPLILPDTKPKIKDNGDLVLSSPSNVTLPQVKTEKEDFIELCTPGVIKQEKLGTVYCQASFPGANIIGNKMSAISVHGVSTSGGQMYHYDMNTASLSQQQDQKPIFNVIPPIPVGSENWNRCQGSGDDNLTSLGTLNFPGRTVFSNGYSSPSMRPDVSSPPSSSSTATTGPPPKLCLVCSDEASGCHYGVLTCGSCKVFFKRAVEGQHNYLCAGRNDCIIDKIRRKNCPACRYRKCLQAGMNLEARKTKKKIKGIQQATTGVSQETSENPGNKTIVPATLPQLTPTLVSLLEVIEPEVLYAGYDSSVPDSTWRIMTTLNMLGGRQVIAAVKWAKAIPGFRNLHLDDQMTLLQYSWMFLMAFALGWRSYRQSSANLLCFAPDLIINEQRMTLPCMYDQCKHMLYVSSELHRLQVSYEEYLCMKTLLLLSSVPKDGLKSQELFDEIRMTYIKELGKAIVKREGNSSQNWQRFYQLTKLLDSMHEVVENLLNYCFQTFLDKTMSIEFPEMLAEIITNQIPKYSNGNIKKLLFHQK
Cytochrome P450 3A4 (Homo sapiens), sequence (P08684 whole entry, looked up): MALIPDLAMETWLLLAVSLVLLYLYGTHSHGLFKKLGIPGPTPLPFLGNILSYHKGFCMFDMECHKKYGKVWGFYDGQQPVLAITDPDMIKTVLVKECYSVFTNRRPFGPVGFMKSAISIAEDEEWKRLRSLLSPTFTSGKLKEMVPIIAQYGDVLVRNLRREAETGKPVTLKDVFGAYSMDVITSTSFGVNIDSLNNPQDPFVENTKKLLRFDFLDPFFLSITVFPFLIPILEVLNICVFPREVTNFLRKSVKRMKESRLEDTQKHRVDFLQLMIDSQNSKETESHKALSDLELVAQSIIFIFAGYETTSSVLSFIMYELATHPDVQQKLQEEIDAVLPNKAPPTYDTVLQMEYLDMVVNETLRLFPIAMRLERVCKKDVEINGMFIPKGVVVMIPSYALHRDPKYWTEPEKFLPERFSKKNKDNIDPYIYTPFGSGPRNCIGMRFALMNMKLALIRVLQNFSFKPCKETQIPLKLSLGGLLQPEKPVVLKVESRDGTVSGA
3',5'-cyclic-AMP phosphodiesterase 4B (Homo sapiens), sequence (Q07343 whole entry, looked up): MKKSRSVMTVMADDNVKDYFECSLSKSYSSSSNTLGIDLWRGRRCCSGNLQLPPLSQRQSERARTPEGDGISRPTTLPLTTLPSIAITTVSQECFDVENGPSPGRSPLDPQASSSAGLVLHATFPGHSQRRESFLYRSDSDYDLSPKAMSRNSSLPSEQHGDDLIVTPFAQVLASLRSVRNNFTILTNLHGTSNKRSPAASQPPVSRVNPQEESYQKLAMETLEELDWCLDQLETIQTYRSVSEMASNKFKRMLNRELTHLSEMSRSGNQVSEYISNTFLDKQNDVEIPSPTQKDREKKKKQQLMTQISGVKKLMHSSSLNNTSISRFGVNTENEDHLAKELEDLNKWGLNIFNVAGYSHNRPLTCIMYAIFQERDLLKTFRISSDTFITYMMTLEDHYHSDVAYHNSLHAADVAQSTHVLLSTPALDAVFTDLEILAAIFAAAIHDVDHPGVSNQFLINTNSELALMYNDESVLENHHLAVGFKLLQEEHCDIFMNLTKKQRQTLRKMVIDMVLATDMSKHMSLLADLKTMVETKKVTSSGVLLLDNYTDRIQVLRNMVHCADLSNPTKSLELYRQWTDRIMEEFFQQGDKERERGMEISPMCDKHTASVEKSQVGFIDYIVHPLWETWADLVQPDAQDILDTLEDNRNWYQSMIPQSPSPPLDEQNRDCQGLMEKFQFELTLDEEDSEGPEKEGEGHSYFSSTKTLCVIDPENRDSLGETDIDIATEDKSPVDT
Cytochrome P450 2C19 (Homo sapiens), sequence (P33261 whole entry, looked up): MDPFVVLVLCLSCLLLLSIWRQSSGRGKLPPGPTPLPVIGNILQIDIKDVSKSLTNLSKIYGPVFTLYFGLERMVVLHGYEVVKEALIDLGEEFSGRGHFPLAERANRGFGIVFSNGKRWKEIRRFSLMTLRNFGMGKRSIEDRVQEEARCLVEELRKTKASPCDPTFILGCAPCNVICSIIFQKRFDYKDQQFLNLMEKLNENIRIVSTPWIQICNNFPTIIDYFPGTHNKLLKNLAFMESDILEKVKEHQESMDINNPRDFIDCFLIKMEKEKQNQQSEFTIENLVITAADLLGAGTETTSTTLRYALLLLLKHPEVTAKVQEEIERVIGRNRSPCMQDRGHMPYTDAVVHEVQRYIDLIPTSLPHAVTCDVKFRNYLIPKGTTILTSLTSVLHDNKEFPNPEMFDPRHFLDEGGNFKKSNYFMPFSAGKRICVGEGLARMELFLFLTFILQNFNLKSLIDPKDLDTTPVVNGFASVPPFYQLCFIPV

SMILES	Potency [1]	activity change, negative = inhibition [2]	activity change, negative = inhibition [3]	activity, negative = inhibition [4]	Potency [5]	Potency [6]	Potency [7]	Potency [8]	Potency [9]	Potency [10]	outcome [11]	Potency [12]	Potency [13]	activation [13]	Potency [14]	outcome [15]
Fc1ccc(Nc2ccnc(-c3ccc4c(c3)OCO4)n2)cc1	> 11.4 µM	8.72%	-0.562%	-6.41%	> 46 µM	> 46 µM	inactive	2 µM (active)	inactive	2 µM (active)	inactive	–	–	–	–	–
O=c1cnc2cnc(Oc3ccccc3)nc2n1C[C@H]1CCCO1	> 11.4 µM	-19.1%	-3.47%	-8.07%	> 9.22 µM	> 46 µM	inactive	–	–	–	inactive	inactive	–	–	–	–
COc1ccc(-n2c(=O)c(-c3ccc(F)cc3)nc3cnc(OC)nc32)cc1	> 11.4 µM	-6.43%	8.51%	-13.4%	> 9.22 µM	> 46 µM	inactive	–	inactive	–	inactive	inactive	–	–	–	–
COc1cccc(Cn2c(=O)c(-c3ccc(F)c(F)c3)nc3cncnc32)c1	> 11.4 µM	-5.97%	-0.724%	2.07%	> 9.22 µM	> 46 µM	–	–	–	–	inactive	inactive	–	–	–	–
COc1cccc(Cn2c(=O)c(-c3ccc(Cl)cc3)nc3cnc(N(C)C)nc32)c1	> 11.4 µM	122% [activator] (active)	154% [activator] (active)	215% [activator] (active)	> 9.22 µM	> 46 µM	inactive	–	–	–	inactive	inactive	0.316 µM (active)	–	–	–
COc1ccc(-n2c(=O)c(CCc3ccccc3)nc3cnc(N(C)C)nc32)cc1	> 11.4 µM	0.546%	-2.06%	0.00123%	> 9.22 µM	> 46 µM	inactive	–	inactive	–	inactive	inactive	–	10.3%	–	–
COc1cccc(Cn2c(=O)c(-c3cccc(Cl)c3)nc3cncnc32)c1	> 11.4 µM	-20.4%	-10.8%	-8.57%	> 9.22 µM	> 46 µM	–	–	–	–	inactive	inactive	–	–	–	–
Cc1cnc(CNc2ncnc3ccc(-c4ccccc4C#N)cc23)cn1	> 11.4 µM	9.76%	0.584%	-10.7%	> 46 µM	> 46 µM	inactive	–	–	–	inactive	inactive	–	–	inactive	inactive
COc1ccccc1CCn1c(=O)c(C)nc2cncnc21	> 11.4 µM	-13.2%	6.15%	-13.1%	> 9.22 µM	> 46 µM	inactive	–	–	–	inactive	inactive	–	–	–	–
COc1ccc(Oc2ncc3nc(C)c(=O)n(C4CC4)c3n2)cc1	> 11.4 µM	-0.17%	-5.38%	-4.78%	> 9.22 µM	> 46 µM	inactive	–	–	–	inactive	inactive	–	-6.35%	–	–
COc1ncc2nc(-c3ccc(F)cc3)c(=O)n(C[C@H]3CCCO3)c2n1	> 11.4 µM	3.08%	-6.14%	-1.31%	> 9.22 µM	> 46 µM	inactive	–	–	–	inactive	inactive	–	–	–	–
COc1cccc(Cn2c(=O)c(-c3cccc(F)c3)nc3cncnc32)c1	> 11.4 µM	-9.03%	-6.22%	-7.22%	> 9.22 µM	> 46 µM	inactive	–	inactive	–	inactive	inactive	–	–	–	–
O=c1c(-c2cccc(F)c2)nc2cncnc2n1Cc1ccccc1	> 11.4 µM	-7.86%	-7.28%	-8.08%	> 9.22 µM	> 46 µM	–	–	inactive	–	inactive	–	–	–	–	–
O=c1c(-c2ccc(F)cc2)nc2cncnc2n1C1CC1	> 11.4 µM	-6.77%	2.7%	-6.49%	> 9.22 µM	> 46 µM	inactive	–	–	–	inactive	–	–	–	–	–
COc1cccc(Cn2c(=O)c(-c3cc(F)cc(F)c3)nc3cnc(OC)nc32)c1	> 11.4 µM	-16.9%	-18.1%	-4.81%	> 9.22 µM	> 46 µM	inactive	–	–	–	inactive	inactive	–	–	–	–
COc1ccc(Oc2ncc3ncc(=O)n(CCC#N)c3n2)cc1	> 11.4 µM	-11.3%	-5.59%	-8.02%	> 9.22 µM	> 46 µM	inactive	–	–	–	inactive	–	–	–	–	–
